# This is a sample that favours compounds with a hit; in the whole collection about 6% have one here.
# BCR signal inh: blocks chronic active B-cell receptor signaling | ABC-DLBCL IkBa-CBG/CBR reporter, luminescence ratio, 4 h | Potency, µM (doses to about 46.1 µM), for the others: at the top dose activity change, negative = inhibition, hits mostly inhibitors | actives 0.05% (n = 340,000) | AID 493014; active = well fitted inhibition curve with a large enough effect in the signal ratio, with a control signal flat, not every such curve was filed as active; inconclusive = small, poorly fitted or top-dose-only effect, or effect the other way, or a change in a side signal; the % refers to the signal ratio;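 note: potency is the fitted concentration of half-maximal effect; plate controls were basal doxycycline-induced cells for no effect and cells given 10 µM MG132 for full effect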
#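 Compounds up to 46 uM were incubated four hours with TMD8 cells whose green CBG68 luciferase is fused to IkappaBalpha; red CBR luminescence normalised the signal, and concentration-effect curves were fitted to fusion, red and ratio data.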
# DRD3 agonist: D3 dopamine receptor (human) agonism | P35462 | D3R DiscoveRx beta-arrestin cells, luminescence, 90 min | max activation, % | actives 0.58% (n = 410,000) | AID 652048; in the data active = max activation above about 30%; note: 0% is about no effect
#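 Cells at 1500/well, incubated overnight, then treated with pinned compounds (dopamine as control) for 90 min at 37 degrees C. DiscoveRx reagent added for 30 - 60 minutes at room temperature; luminescence read.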
# D1 agonist: activates the human D1 dopamine receptor; P21728; HEK293 T-REx D1 cells, calcium flux, agonist mode; activation, % at 2 µM; actives 1% (n = 360,000); AID 504660; in the data active = activation above about 30%; note: 0% is about no effect
# Target sequence (P21728 whole entry, looked up): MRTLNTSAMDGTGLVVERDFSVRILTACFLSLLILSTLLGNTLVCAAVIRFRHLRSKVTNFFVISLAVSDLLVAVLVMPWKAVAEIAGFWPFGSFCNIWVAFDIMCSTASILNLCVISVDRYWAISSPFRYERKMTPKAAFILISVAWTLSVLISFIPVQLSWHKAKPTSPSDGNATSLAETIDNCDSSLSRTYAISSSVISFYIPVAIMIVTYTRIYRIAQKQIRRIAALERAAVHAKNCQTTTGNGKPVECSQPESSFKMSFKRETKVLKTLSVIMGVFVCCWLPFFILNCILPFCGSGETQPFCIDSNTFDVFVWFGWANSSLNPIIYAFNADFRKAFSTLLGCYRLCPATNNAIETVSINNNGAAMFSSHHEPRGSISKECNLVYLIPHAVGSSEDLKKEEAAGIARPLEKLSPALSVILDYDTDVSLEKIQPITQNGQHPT
#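 Agonism was scored from calcium flux recorded over 180 s (1 read/s) after pintool compound addition, following a 10-cycle baseline. Cells were inducible force-coupled HEK293 TREx D1, plated overnight at 30 C and loaded with no-wash calcium dye.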
# D1 PAM: potentiators of human D1 dopamine receptor; P21728; HEK293 TREx D1 cells, calcium flux, dopamine EC20 potentiation; potentiation, % at 10 µM; actives 0.036% (n = 360,000); AID 504651; in the data active = potentiation above about 30%; note: 0% is about no effect
# D3 antag: blocks the human D3 dopamine receptor; P35462; D3R cells, DiscoveRx beta-arrestin luminescence, antagonist mode; active compounds read low; max response, negative = inhibition, %; actives 2.5% (n = 360,000); AID 652054; in the data active = max response below about -50%; inconclusive = no clear call, values can overlap the other calls; note: % is set by controls: 0 for no effect and ±100 for the full control effect
#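 Cells plated overnight at 1500 cells/well, then exposed to library compounds with dopamine controls for 90 minutes at 37 degrees C. DiscoveRx reagent added for 30–60 minutes at room temperature; luminescence read, quantitative HTS format.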
# D1 antag: human D1 dopamine receptor antagonism | P21728 | HEK293 TREx D1 cells, calcium flux, dopamine EC80; active compounds read low | activity change, negative = inhibition, % at 10 µM | actives 3.2% (n = 360,000) | AID 504652; in the data active = activity change below about -30%; note: % is set by controls: 0 for no effect and ±100 for the full control effect
#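 Using tetracycline-induced force-coupled D1 Hek293 cells and a calcium dye, signals were followed for 180 s after compound, then for 180 s after EC80 dopamine, to detect inhibitors.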
# The depositor's hits bear a star; ? = inconclusive; . = not tested or not shown.
SMILES,BCR signal inh,DRD3 agonist,D1 agonist,D1 PAM,D3 antag,D1 antag
O=C(NCCN1CCCC1=O)C1CCC(=O)N(CCc2ccc(Cl)cc2)C1 (configuration not stated),-0.4%,0.3,-0.2,2.5,-5.0,-9.7
COc1ccccc1CNC(=O)Cc1csc2nc(-c3ccc(F)cc3)cn12,.,4.9,3.1,-0.7,.,-13.4
COc1cc([N+](=O)[O-])cc(/C=N/NC(=O)c2cccnc2)c1O,?,-10.5,1.3,-0.5,?,6.3
CCC(=O)Nc1cc(-c2cn3cccnc3n2)ccc1OC,.,-25.2,0.1,3.4,.,4.2
O=C(CSc1nccn1Cc1ccc(Cl)cc1)Nc1ccc2c(c1)OCCO2,.,-2.7,1.2,1.1,.,-30.9*
COc1ccc(C(=O)C(CCCCC(CN(C)C)C(=O)c2ccc(OC)cc2)CN(C)C)cc1 (configuration not stated),?,-13.3,24.3,-10.0,?,-39.6*
CCc1ccc(NC(=O)CC(NCc2cccnc2)C(=O)O)cc1 (configuration not stated),.,-11.9,0.9,-2.2,.,5.0
CCN(CC)CCOC(=O)c1ccc(NC(=O)CCCN2C(=O)/C(=C\c3cccs3)SC2=S)cc1,?,-24.1,22.6,-20.9,-109.4*,-65.9*
COc1ccc(CN2CCC(C)CC2)cc1OCc1ccccc1,-0.6%,-25.3,5.8,-7.4,-89.2*,-13.6
CCCC(=O)OCCNc1cc(Sc2nc3ccccc3[nH]2)c2nonc2c1[N+](=O)[O-],?,-16.0,-0.3,-9.8,-82.8*,-48.7*
COCCN1C[C@@H](CO)O[C@@H](n2cnc3c(NC4CCCC4)ncnc32)C1,.,-15.4,.,.,0.0,.
CCOC(=O)C(Cc1ccccc1)NC(=O)CCc1nnc2ccc(N3CCCCC3)nn12 (configuration not stated),4.3%,20.5,1.8,-5.0,17.4,-33.3*
CN(CCc1ccccc1)C(=O)c1ccc(NC(=O)Cc2ccc(NC(=O)C3CCN(C(=O)CCc4ccccc4)CC3)cc2)cc1,.,18.1,.,.,-8.5,.
CC1(C)CC(=O)C2=C(C1)Nc1ccccc1NC2,4.2%,-4.2,-0.3,-4.9,5.9,-50.6*
Cc1cc(/C=C2\SC(=S)N(Cc3ccco3)C2=O)c(C)n1-c1ccccc1,0.5%,-0.6,30.7*,-1.4,-18.5,-20.0
C=CCN1CC(C(=O)N2CCC(Cc3ccc(Cl)cc3)(C(=O)OCC)CC2)CC1=O (configuration not stated),?,4.8,1.5,-1.9,-0.6,-31.8*
COc1cc(C(=S)N2CCOCC2)ccc1OC(=O)c1ccccc1[N+](=O)[O-],-10.3%,1.0,6.3,-4.3,6.2,-32.8*
CCCc1nc2ccccc2c(C(=O)OCC(=O)N2CCc3ccccc32)c1CC,-1.2%,70.0*,2.4,-6.1,82.9,-18.9
Oc1ccc(F)cc1-c1cc(-c2ccc3c(c2)OCCO3)n[nH]1,?,-3.7,5.8,-5.8,-52.8*,1.5
O=C1/C(=C\c2ccc(O)cc2)SC(=S)N1/N=C/c1ccc(O)cc1,?,0.1,110.8*,4.3,24.2,-23.3
C=CCNCCOc1ccc(C)cc1[N+](=O)[O-],?,-12.9,0.6,-5.4,-71.6*,-8.3
COc1ccc(CCNC(=O)c2csc3c2CCCC3)cc1OC,-6.7%,-1.3,3.6,-0.3,19.0,1.0
O=C1C(Nc2ccccc2)=C/C(=N/S(=O)(=O)c2cccs2)c2ccccc21,?,-38.4,5.5,-0.5,-85.4*,-2.7
CCOc1cc(C(=O)Nc2ccc3nc(N4CCN(C)CC4)cc(C)c3c2)cc(OCC)c1OCC,.,-22.6,0.0,0.5,.,-33.8*
CCOC(=O)c1c(/N=C/c2cc(C)ccc2O)sc2c1CCN(C)C2,?,-34.8,1.8,-4.8,-54.0*,-11.6
SMILES,BCR signal inh,DRD3 agonist,D1 agonist,D1 PAM,D3 antag,D1 antag
CC1(C)CC(NC(=O)C(c2ccccc2)c2ccccc2)CC(C)(C)N1,-1.1%,-2.5,2.2,-1.1,-1.1,-31.9*
O=[N+]([O-])c1cccc(C2CC(c3ccccc3)=NN2c2ccccc2)c1 (configuration not stated),5.6%,-8.0,4.9,-3.3,?,-0.9
COc1ccccc1N1CCN(C(=O)c2ccc3nc(-c4ccco4)c(-c4ccco4)nc3c2)CC1,?,3.1,-1.5,-4.3,11.5,9.2
O=c1[nH]c2ccc(NCc3ccc(-c4cccc(Cl)c4)o3)cc2[nH]1,.,3.3,36.9*,-1.3,.,-22.0
CCCN1C(=O)c2[nH]nc(-c3ccccc3O)c2C1c1ccc(OCc2ccccc2)c(OCC)c1 (configuration not stated),.,28.1,0.7,1.6,.,5.3
CCN(CC)Cc1c(NC(=O)c2ccc(OC)cc2)sc2c1CCCC2,.,-10.3,-1.6,-0.1,.,-0.5
C/C=C/C(=O)Nc1cccc(C2=NOC3(C2)C[C@H](C(N)=O)N(C(=O)/C=C/C)C3)c1 (some centres not stated),-1.1%,-18.8,0.2,-0.9,-25.1,-41.8*
C[C@H]1CN(CCc2ccccc2)C(=O)[C@@H]1CC(=O)Nc1ccccc1,.,-7.2,.,.,-8.6,.
FC(F)(F)c1ccccc1NC(=S)Nc1ccccc1,9.0%,3.4,0.2,1.1,-15.1,-34.9*
CCCCNC(=O)/C(=C\c1ccc([N+](=O)[O-])o1)NC(=O)c1ccccc1,8.7%,3.8,2.8,-2.9,-3.9,-39.1*
c1ccc(SCCN2CCN(c3ccccc3)CC2)cc1,?,-7.9,0.8,-8.2,-102.9*,0.8
COc1ccc(-n2cc(CNCCc3cscn3)c(-c3ccccc3Cl)n2)cc1,?,-9.1,23.0,-2.4,-100.6*,-3.2
CN1CCN(CCCNC(=O)c2ccc(/C=C3\Oc4ccccc4N(Cc4ccccc4F)C3=O)cc2)CC1,?,-12.8,103.1*,-9.7,0.0,-46.8*
CCN(CC)CC#CCC(O)(c1ccccc1)c1ccccc1,4.0%,-18.5,4.0,-1.2,-78.5*,6.0
CC1(c2nnnn2Cc2ccccc2)CCC(=O)N1Cc1cccs1 (configuration not stated),.,-1.0,.,.,7.3,.
CN1CCN(S(=O)(=O)c2ccc(NC(=O)c3csc4ccccc34)cc2)CC1,-4.7%,-11.3,2.5,-12.1,?,-44.7*
CN(C)CCCNc1nc2cc(-c3cccc(C(F)(F)F)c3)sc2c(=O)n1C,.,-15.7,.,.,-0.7,.
COc1ccccc1C(=O)NCCN1CCN(c2ccccc2)CC1,-0.9%,41.7*,6.1,-3.1,0.0,-8.4
Cc1ccc(-c2cccc(C(=O)NCc3ccccc3)n2)c2ccccc12,-7.9%,0.0,-2.6,-3.2,-59.0*,0.2
COC(=O)c1c(-c2cccs2)csc1NC(=O)COc1ccc(C(C)(C)C)cc1,.,3.3,2.1,0.1,.,-1.0
O=C(Cc1csc2ccccc12)NCc1ccc(F)cc1,.,-1.8,-2.6,-0.7,.,-15.1

# Screens: PubChem, National Center for Advancing Translational Sciences (NCATS)
